Test results published in PubChem BioAssay (EPA / NIEHS).
Records with an inconclusive call do not appear. Active and inactive are the calls of the source. Rule for the calls: active = hit-call score of the fitted dose curve at least 0.9, where 1 is the maximum; inconclusive = response in the unintended direction; inactive = score below 0.9.

The compounds below were run against human Phosphatase and Tensin Homolog (PTEN), PTEN (gene 5728) (UniProt P60484) (assay: NVS_ENZ_hPTEN: NovaScreen (NVS) Enzymatic Assay for human Phosphatase and Tensin Homolog (PTEN) (AID 2283203)).
Chain of human Phosphatase and Tensin Homolog (PTEN), PTEN (gene 5728) (P60484 whole entry, looked up): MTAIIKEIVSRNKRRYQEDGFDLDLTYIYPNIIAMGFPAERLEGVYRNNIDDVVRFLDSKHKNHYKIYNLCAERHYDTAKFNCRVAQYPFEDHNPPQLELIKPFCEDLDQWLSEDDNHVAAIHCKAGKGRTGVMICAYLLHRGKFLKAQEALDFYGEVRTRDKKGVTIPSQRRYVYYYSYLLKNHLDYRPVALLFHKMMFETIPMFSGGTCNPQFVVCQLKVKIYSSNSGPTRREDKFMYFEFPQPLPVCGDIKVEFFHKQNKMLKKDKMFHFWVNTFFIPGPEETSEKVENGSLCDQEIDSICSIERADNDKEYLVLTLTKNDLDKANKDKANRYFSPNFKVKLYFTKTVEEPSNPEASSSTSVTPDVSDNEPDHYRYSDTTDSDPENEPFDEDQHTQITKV
Procedure, shortened: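 Loss of fluorescent product signal after mobility-shift separation reports PTEN activity, recombinant human enzyme, 1 h after compound addition. Single 25 uM duplicate screen, then concentration-response on actives; DMSO baseline.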
With CCNc1nc(NC(C)(C)C)nc(OC)n1 the outcome was “inactive”. For O=C1C=CC(=O)O1, the outcome was “inactive”. For Nc1ccc(S(=O)(=O)Nc2nccs2)cc1, the outcome was “inactive”. With CCCCCC1=CCCC1=O the AC50 was 16.3 µM (active). In the case of Nc1ccc(F)c([N+](=O)[O-])c1, the outcome is reported as “inactive”. CCOC(=O)C1=NN(c2ccc(Cl)cc2Cl)C(C)(C(=O)OCC)C1 (stereo not drawn) was tested, and the outcome was “inactive”. In the case of CCOC(=O)[C@H](C)O, the outcome is reported as “inactive”. For CN(CCOc1ccc(CC2SC(=O)NC2=O)cc1)c1ccccn1 (stereo not drawn), the outcome was “inactive”. With C1CCC(SSC2CCCCC2)CC1 the outcome was “inactive”. In the case of C#CC(O)CCC (stereo not drawn), the AC50 is reported as 25 µM (active). N#[N+]c1ccc2c(S(=O)(=O)[O-])cccc2c1O was tested, and the outcome was “inactive”. For Cc1cncc(C)c1, the outcome was “inactive”. With O=C(O)c1[nH]n(-c2ccc(S(=O)(=O)O)cc2)c(=O)c1N=Nc1ccc(S(=O)(=O)O)cc1 the outcome was “inactive”. Oc1ccc2c(c1)CCC2 was tested, and the AC50 was 1.62 µM (active). Cc1ccc(N)c([N+](=O)[O-])c1 was tested, and the AC50 was 25 µM (active).

These compounds were tested against human Protein Tyrosine Phosphatase Non-receptor Type 2 (PTPN2), PTPN2 (gene 5771) (UniProt P17706) (assay: NVS_ENZ_hPTPN2: NovaScreen (NVS) Enzymatic Assay for human Protein Tyrosine Phosphatase Non-receptor Type 2 (PTPN2) (AID 2283207)).
Chain of human Protein Tyrosine Phosphatase Non-receptor Type 2 (PTPN2), PTPN2 (gene 5771) (P17706 whole entry, looked up): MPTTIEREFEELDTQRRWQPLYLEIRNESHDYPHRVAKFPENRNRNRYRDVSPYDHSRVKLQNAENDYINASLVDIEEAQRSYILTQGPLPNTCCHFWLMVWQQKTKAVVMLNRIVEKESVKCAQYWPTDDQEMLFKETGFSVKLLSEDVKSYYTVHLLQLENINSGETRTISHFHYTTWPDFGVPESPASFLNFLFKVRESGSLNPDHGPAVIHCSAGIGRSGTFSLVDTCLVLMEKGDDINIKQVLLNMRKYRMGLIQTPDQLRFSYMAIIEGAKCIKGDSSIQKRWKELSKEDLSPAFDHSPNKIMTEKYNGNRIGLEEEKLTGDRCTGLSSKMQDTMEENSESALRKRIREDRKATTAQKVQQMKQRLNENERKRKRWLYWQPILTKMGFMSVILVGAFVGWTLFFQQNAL
Procedure, shortened: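 Activity measured as fluorescence after mobility-shift separation of substrate and product, 1 h after compound. Duplicate single-point 25 uM primary testing, concentration series for actives; inhibition scored as signal loss relative to DMSO baseline.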
c1ccc(Nc2ccccc2)cc1 was tested, and the outcome was “inactive”. COc1nc(C)nc(NC(=O)NS(=O)(=O)c2ccccc2OCCCl)n1 was tested, and the outcome was “inactive”. For OC[C@H]1O[C@@H]2O[C@H]3[C@H](O)[C@@H](O)[C@@H](O[C@H]4[C@H](O)[C@@H](O)[C@@H](O[C@H]5[C@H](O)[C@@H](O)[C@@H](O[C@H]6[C@H](O)[C@@H](O)[C@@H](O[C@H]7[C@H](O)[C@@H](O)[C@@H](O[C@H]1[C@H](O)[C@H]2O)O[C@@H]7CO)O[C@@H]6CO)O[C@@H]5CO)O[C@@H]4CO)O[C@@H]3CO, the outcome was “inactive”.

These compounds were tested against human Protein Tyrosine Phosphatase Receptor Type C (PTPRC), PTPRC (gene 5788) (UniProt P08575) (assay: NVS_ENZ_hPTPRC: NovaScreen (NVS) Enzymatic Assay for human Protein Tyrosine Phosphatase Receptor Type C (PTPRC) (AID 2283212)).
Chain of human Protein Tyrosine Phosphatase Receptor Type C (PTPRC), PTPRC (gene 5788) (P08575 whole entry, looked up): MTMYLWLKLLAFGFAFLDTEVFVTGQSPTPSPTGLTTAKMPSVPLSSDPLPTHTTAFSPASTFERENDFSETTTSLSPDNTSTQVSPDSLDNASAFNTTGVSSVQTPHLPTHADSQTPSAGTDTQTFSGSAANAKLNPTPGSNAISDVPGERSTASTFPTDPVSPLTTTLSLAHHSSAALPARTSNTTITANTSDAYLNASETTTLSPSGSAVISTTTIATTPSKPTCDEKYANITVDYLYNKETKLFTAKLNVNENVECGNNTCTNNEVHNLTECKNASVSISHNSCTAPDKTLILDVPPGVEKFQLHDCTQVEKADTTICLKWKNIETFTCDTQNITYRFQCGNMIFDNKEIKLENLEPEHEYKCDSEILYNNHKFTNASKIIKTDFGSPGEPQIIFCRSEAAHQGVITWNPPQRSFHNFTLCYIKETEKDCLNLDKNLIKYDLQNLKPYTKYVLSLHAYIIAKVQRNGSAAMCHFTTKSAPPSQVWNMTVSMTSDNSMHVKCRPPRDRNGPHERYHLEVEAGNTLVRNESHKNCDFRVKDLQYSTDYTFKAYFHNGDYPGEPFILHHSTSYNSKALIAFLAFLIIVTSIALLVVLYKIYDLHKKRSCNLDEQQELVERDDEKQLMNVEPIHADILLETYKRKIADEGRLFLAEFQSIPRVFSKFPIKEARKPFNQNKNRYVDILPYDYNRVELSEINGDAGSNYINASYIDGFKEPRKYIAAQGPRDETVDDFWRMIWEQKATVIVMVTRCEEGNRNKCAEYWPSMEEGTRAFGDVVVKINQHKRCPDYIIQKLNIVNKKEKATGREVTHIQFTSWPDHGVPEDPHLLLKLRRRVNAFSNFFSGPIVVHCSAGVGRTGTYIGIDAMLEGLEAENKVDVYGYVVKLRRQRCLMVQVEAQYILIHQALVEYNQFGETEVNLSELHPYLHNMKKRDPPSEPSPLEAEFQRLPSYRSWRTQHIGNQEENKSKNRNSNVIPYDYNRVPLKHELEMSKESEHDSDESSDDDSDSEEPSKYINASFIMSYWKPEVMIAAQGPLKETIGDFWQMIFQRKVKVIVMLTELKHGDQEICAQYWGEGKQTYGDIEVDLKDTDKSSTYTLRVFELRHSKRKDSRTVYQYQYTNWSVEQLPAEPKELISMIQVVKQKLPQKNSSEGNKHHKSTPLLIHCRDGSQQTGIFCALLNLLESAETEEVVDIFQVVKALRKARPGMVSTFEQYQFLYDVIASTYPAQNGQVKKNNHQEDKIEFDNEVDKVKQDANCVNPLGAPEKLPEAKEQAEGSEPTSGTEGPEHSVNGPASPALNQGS
Procedure, shortened: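 Absorbance-based phosphatase activity of human PTPRC protein extracted from yeast was measured 1 h post-dosing. Compounds first tested at 25 uM in duplicate, then those passing threshold in singleton concentration series to 50 uM.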
With Nc1ccc(Nc2ccccc2)cc1 the AC50 was 19.1 µM (active). With OC12N=C(c3ccccc3)SC1Cc1cc(Cl)ccc12 (stereo not drawn) the AC50 was 21.3 µM (active). NC(=O)NN=Cc1ccc([N+](=O)[O-])o1 was tested, and the AC50 was 11.3 µM (active). With CCCCCCC(=O)OCC the outcome was “inactive”. In the case of Nc1nc2ncc(CNc3ccc(C(=O)N[C@@H](CCC(=O)O)C(=O)O)cc3)nc2c(=O)[nH]1, the AC50 is reported as 15.8 µM (active). With CCCCCCOCCO the outcome was “inactive”. With Cc1c(C(=O)O)c(O)cc2c1C(=O)c1c(O)c([C@@H]3O[C@H](CO)[C@@H](O)[C@H](O)[C@H]3O)c(O)c(O)c1C2=O the AC50 was 11.7 µM (active). With ClC1=C(Cl)C(Cl)(Cl)C(Cl)=C1Cl the AC50 was 10.9 µM (active). With COC(=O)[C@H]1[C@H]2C[C@@H]3c4[nH]c5cc(OC)ccc5c4CCN3C[C@H]2C[C@@H](OC(=O)c2cc(OC)c(OC)c(OC)c2)[C@@H]1OC the AC50 was 21.1 µM (active). With Nc1nc(N)c2nc(CNc3ccc(C(=O)N[C@@H](CCC(=O)O)C(=O)O)cc3)cnc2n1 the AC50 was 14.5 µM (active). CCCC[C@H]1CN(CC2CCOCC2)C(=O)OC12CCN(C1(C)CCN(C(=O)c3c(C)ncnc3C)CC1)CC2 was tested, and the outcome was “inactive”. With CC(C)CCO the outcome was “inactive”. For C[C@@H]1C[C@H]2[C@@H]3CCC4=CC(=O)C=C[C@]4(C)[C@@]3(F)[C@@H](O)C[C@]2(C)[C@@]1(O)C(=O)COP(=O)(O)O, the AC50 was 15.3 µM (active).

What follows are compounds tested against human Raf-1 Proto-Oncogene, serine/threonine Kinase (RAF1), RAF1 (gene 5894) (UniProt P04049) (assay: NVS_ENZ_hRAF1: NovaScreen (NVS) Enzymatic Assay for human Raf-1 Proto-Oncogene, serine/threonine Kinase (RAF1) (AID 2283216)).
Chain of human Raf-1 Proto-Oncogene, serine/threonine Kinase (RAF1), RAF1 (gene 5894) (P04049 whole entry, looked up): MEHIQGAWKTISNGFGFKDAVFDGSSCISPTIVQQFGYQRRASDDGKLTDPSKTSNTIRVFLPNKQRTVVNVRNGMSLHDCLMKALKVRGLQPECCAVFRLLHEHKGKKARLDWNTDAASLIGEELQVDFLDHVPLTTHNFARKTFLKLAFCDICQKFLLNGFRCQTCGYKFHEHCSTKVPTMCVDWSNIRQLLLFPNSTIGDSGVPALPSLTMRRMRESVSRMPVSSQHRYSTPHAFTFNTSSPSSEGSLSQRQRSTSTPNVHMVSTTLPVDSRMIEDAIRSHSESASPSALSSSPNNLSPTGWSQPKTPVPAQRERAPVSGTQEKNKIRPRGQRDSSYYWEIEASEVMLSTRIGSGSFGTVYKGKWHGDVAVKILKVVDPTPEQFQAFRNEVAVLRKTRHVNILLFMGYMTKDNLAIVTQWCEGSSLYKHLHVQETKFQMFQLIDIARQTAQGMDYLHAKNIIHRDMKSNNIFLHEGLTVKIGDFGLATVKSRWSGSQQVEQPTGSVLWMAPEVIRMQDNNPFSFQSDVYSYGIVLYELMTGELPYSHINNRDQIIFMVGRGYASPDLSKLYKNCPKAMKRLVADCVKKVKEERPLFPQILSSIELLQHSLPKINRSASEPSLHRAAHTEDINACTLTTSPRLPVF
Procedure, shortened: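 Single-point screening at 25 uM (duplicate), followed by singleton concentration-response to 50 uM maximum for chemicals exceeding threshold. Enzyme activity from fluorescent substrate-product mobility-shift separation after 1 h, relative to DMSO.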
COc1ccc(/C=C/S(=O)(=O)NC(=O)c2ccc(C)cc2Cl)cc1 was tested, and the outcome was “inactive”. COC(=O)c1c(Cl)nn(C)c1S(=O)(=O)NC(=O)Nc1nc(OC)cc(OC)n1 was tested, and the outcome was “inactive”. In the case of Cc1cc2c(cc1C(F)(F)F)N(C(=O)Nc1ccc(Oc3cccnc3C)nc1)CC2, the AC50 is reported as 6.86 µM (active). With c1ccc2ncccc2c1 the outcome was “inactive”. C[C@@H]1C[C@H]2[C@@H]3CCC4=CC(=O)C=C[C@]4(C)[C@@]3(F)[C@@H](O)C[C@]2(C)[C@@]1(O)C(=O)COP(=O)(O)O was tested, and the outcome was “inactive”. In the case of CCO[Si](CCCNC(N)=O)(OCC)OCC, the outcome is reported as “inactive”.

The compounds below were run against human Tyrosine Protein Kinase Receptor Tie-2 (Tie2), TEK (gene 7010) (UniProt Q02763) (assay: NVS_ENZ_hTie2: NovaScreen (NVS) Enzymatic Assay for human Tyrosine Protein Kinase Receptor Tie-2 (Tie2) (AID 2283225)).
Chain of human Tyrosine Protein Kinase Receptor Tie-2 (Tie2), TEK (gene 7010) (Q02763 whole entry, looked up): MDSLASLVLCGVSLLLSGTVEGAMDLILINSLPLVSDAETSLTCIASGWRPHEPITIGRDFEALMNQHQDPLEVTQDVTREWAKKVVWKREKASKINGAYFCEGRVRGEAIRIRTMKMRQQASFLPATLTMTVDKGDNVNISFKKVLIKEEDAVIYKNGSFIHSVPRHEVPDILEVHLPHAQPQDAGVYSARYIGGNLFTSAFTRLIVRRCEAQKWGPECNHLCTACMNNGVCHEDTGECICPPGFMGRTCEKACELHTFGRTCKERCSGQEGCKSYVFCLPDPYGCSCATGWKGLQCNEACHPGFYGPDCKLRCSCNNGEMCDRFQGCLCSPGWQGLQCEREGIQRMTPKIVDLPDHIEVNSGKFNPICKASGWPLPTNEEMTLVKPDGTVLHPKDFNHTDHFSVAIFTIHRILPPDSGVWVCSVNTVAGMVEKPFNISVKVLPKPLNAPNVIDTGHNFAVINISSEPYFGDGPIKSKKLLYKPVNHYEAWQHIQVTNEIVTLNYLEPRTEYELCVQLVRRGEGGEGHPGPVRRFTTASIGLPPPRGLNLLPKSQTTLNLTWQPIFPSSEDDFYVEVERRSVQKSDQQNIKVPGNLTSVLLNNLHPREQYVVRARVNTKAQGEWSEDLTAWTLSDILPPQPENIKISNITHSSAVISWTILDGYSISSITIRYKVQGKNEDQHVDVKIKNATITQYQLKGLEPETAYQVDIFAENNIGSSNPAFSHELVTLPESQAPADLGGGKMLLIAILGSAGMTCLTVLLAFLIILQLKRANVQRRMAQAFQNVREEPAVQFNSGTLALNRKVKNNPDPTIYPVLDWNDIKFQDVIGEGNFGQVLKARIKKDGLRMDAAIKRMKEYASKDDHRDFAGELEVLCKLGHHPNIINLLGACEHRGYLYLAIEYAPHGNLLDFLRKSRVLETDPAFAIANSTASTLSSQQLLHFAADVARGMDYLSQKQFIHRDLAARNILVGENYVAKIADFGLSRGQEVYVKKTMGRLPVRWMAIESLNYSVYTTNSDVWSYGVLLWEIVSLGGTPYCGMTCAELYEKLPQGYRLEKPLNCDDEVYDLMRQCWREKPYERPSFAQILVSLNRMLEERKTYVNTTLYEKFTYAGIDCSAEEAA
Procedure, shortened: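 Substrate and product were separated by mobility shift and detected by fluorescence after a 1-hour reaction with recombinant Tie2. Chemicals passing a 25 uM single-point screen were titrated to a maximum of 50 uM. Results were normalized to DMSO baseline.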
For COc1ccc(/C=C/S(=O)(=O)NC(=O)c2ccc(C)cc2Cl)cc1, the outcome was “inactive”. In the case of CCCCOC(=O)CCCCC(=O)OCCCC, the outcome is reported as “inactive”. With CC(CO)OC(C)CO (stereo not drawn) (tested in a mixture with another compound) the outcome was “inactive”. C[C@]12C=CC(=O)C=C1CC[C@H]1[C@@H]3C[C@@H](O)[C@](O)(C(=O)CO)[C@@]3(C)C[C@H](O)[C@@]12F was tested, and the outcome was “inactive”.

What follows are compounds tested on rat Monoamine Oxidase, MAO-A, Central (MAOAC), gene 29253 (assay: NVS_ENZ_rMAOAC: NovaScreen (NVS) Enzymatic Assay for rat Monoamine Oxidase, MAO-A, Central (MAOAC) (AID 2283243);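 note: potency refers to inhibition seen as signal drop below DMSO baseline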).
Procedure, shortened: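 Single-concentration duplicate testing at 25 uM, then concentration-response for actives, in a lysate-based radiodetection MAO-A activity assay from rat brain. Enzyme activity measured 1.5 hours post-dosing; DMSO served as negative control and baseline.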
For CN(CCOc1ccc(CC2SC(=O)NC2=O)cc1)c1ccccn1 (stereo not drawn), the AC50 was 12.9 µM (active). With C#CC(O)CCC (stereo not drawn) the outcome was “inactive”. For Nc1nc(N)c2nc(CNc3ccc(C(=O)N[C@@H](CCC(=O)O)C(=O)O)cc3)cnc2n1, the AC50 was 0.889 µM (active). Cc1ccc(N)c([N+](=O)[O-])c1 was tested, and the AC50 was 8.62 µM (active).

These compounds were tested against Norway rat Vesicular Monoamine Transporter (VMAT2), neurotransmitter transporter, Slc18a2 (gene 25549) (UniProt Q01827) (assay: NVS_TR_rVMAT2: NovaScreen (NVS) Transporter Assay for Norway rat Vesicular Monoamine Transporter (VMAT2), neurotransmitter transporter (AID 2283376);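 note: actives lower the bound radioligand signal below the DMSO level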).
Chain of Norway rat Vesicular Monoamine Transporter (VMAT2), neurotransmitter transporter, Slc18a2 (gene 25549) (Q01827 whole entry, looked up): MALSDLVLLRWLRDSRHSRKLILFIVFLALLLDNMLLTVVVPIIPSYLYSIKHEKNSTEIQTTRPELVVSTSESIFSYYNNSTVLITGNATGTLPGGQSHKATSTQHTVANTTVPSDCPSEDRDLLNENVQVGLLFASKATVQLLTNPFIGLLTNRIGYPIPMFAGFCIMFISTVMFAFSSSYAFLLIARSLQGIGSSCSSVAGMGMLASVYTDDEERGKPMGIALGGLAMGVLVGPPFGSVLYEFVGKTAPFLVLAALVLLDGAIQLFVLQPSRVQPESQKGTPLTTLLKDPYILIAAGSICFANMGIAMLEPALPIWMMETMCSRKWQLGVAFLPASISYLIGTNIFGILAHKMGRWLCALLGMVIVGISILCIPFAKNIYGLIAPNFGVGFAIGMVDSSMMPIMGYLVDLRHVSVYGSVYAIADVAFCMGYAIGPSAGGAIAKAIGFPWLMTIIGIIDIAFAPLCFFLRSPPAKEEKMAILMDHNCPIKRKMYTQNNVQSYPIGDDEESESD
Procedure, shortened: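 Using rat forebrain membranes, specific radioligand binding to VMAT2 was measured by filtration and scintillation counting after 1 hour. Chemicals screened at 25 uM in duplicate, actives retested in concentration series, DMSO baseline.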
With Nc1ccc(Nc2ccccc2)cc1 the AC50 was 8.65 µM (active). For Nc1ccc(S(=O)(=O)Nc2nccs2)cc1, the outcome was “inactive”. With CCOC(=O)C1=NN(c2ccc(Cl)cc2Cl)C(C)(C(=O)OCC)C1 (stereo not drawn) the AC50 was 15.5 µM (active).
